Rows were chosen to be rich in hits. Some 1.8% of all compounds tested hit in one or more screens of this group.
MEP2-GFP yeast: modulators of MEP2-GFP levels in yeast, primary screen, S. cerevisiae, multiplex flow cytometry, MLPCN library; S. cerevisiae MEP2-GFP strain, 3 h; 100% = DMSO control level; GFP response vs DMSO, % at 10 µM; 330,000 compounds, 0.51% hits;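 active = GFP response versus DMSO above a set limit, roughly screen mean plus 3 SD, cut at about 180% in these data; inconclusive = fewer than 70 cells counted for a yeast strain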;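 also: median GFP fluorescence of the barcode-gated MEP2-GFP cells per well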
LAP4-GFP MLPCN: modulators of LAP4-GFP expression in yeast, primary screen, S. cerevisiae, multiplex flow cytometry, MLPCN library. 3 h; median GFP as percent of DMSO wells. GFP response vs DMSO, % at 10 µM. 320,000 compounds, 0.34% hits;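 active = GFP response vs DMSO above a set limit, about the screen mean plus 3 SD, cut at about 150% in these data; inconclusive = under 70 cell events counted for the yeast strain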
CIT2 TOR yeast: modulators of CIT2-GFP expression in yeast, primary screen, S. cerevisiae, GFP fusion, multiplex flow cytometry, MLPCN library. S. cerevisiae CIT2-GFP strain, 3 h; 100 means same as DMSO wells. GFP response vs DMSO, % at 10 µM. 320,000 compounds, 0.065% hits. AID 2029, 2009;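 active = GFP response relative to DMSO above a set limit, near the screen mean plus 3 SD, cut at about 150% in these data; inconclusive = Fewer than 70 cells measured for a yeast strain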;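 also: ratio of well median GFP fluorescence to mean of DMSO wells on the plate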
AGP1-GFP MLPCN: modulators of AGP1-GFP expression in yeast TOR pathway, primary screen, cell-based, multiplex flow cytometry, S. cerevisiae, MLPCN library; GFP response vs DMSO, % at 10 µM; 320,000 compounds, 0.02% hits; 3 h; GFP as percent of DMSO wells;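 active = GFP response relative to DMSO above a set limit, near screen average plus 3 SD, cut at about 150% in these data; inconclusive = fewer than 70 cells counted for the yeast strain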;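 also: median GFP channel fluorescence of the gated AGP1 strain per well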
RPL19A TOR yeast: RPL19A-GFP expression modulators in yeast, primary screen, cell-based, S. cerevisiae, multiplex flow cytometry, MLPCN; percent response vs DMSO, % at 10 µM; 330,000 compounds, 0.3% hits; S. cerevisiae RPL19A-GFP strain, 3 h; active compounds read low;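 active = percent response vs DMSO below 50%; inconclusive = fewer than 70 events counted for the yeast strain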;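 also: median channel GFP fluorescence of the barcoded RPL19A-GFP strain; lower means less RPL19A-GFP as with rapamycin TOR inhibition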
Myeloid diff 2: induction of myeloid progenitor differentiation, primary screen, cell-based, flow cytometry, MLPCN library; ER-HoxA9 myeloid progenitors, lysozyme-GFP differentiation; calls only at 10 µM; 360,000 compounds, 1% hits;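 active = normalized GFP-positive differentiation at or above the plate's own cutoff, the solvent-only control mean plus 3 SD; inconclusive = no clear call, values can overlap the other calls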;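 also: cells exposed to compound for four days before flow analysis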
LAP4-GFP pick2: LAP4-GFP expression modulators in yeast, confirmation, cell-based, second cherry pick, flow cytometry. S. cerevisiae LAP4-GFP strain, 3 h. shares compounds with LAP4-GFP MLPCN. GFP response vs DMSO, % at 10 µM. 590 compounds, 20% hits. AID 2621, 2010;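 active = GFP signal as percent of the solvent control above about 150%, meaning raised reporter expression, limit read from the data; inconclusive = fewer than 70 cells counted in the well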
MEP2-GFP pick2: modulators of MEP2-GFP levels in yeast, confirmation, S. cerevisiae, flow cytometry GFP, second cherry picks. shares compounds with LAP4-GFP MLPCN. S. cerevisiae MEP2-GFP strain, 3 h. GFP response vs DMSO, % at 10 µM. 590 compounds, 10% hits. AID 2622, 2010;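 active = GFP signal above 150% of the solvent control wells, that is a rise of more than half; inconclusive = fewer than 70 yeast cells counted in the well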;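 also: median channel GFP fluorescence of all gated yeast cells per well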
RPL19A-GFP pick2: RPL19A-GFP modulators in TOR pathway yeast, confirmation, cell-based, S. cerevisiae, flow cytometry, second cherry pick | GFP response vs DMSO, % at 10 µM | shares compounds with LAP4-GFP MLPCN | S. cerevisiae RPL19A-GFP strain, 3 h; active compounds read low; 100% means same as DMSO wells | 590 compounds, 3% hits;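 active = under 65% GFP response relative to DMSO; inconclusive = yeast strain with under 70 measured events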;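 also: median GFP channel fluorescence per well over the all cells gate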
CIT2 GFP CP2: modulators of CIT2-GFP expression in yeast, confirmation, flow cytometry, second cherry pick, single plex. shares compounds with LAP4-GFP MLPCN. S. cerevisiae CIT2-GFP strain, 3 h; DMSO control wells read 100%. GFP response vs DMSO, % at 10 µM. 590 compounds, 8% hits. AID 2624, 2010;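 active = GFP response vs DMSO above about 150%, limit read from the data; inconclusive = fewer than 70 events counted for a yeast strain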;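 also: median green fluorescence per well over all gated yeast cells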
AGP1 GFP CP2: AGP1-GFP expression modulators, hit retest, confirmation, cell-based, flow cytometry, S. cerevisiae, cherry pick set 2; shares compounds with LAP4-GFP MLPCN; S. cerevisiae AGP1-GFP strain, 3 h; percent response vs DMSO, % at 10 µM; 590 tested, under 10 active;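 active = over 150 percent of DMSO response; inconclusive = yeast strain measured with under 70 events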;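 also: median GFP channel fluorescence over all cells without mother daughter split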
s288c autofluor: compound autofluorescence in yeast s288c, dose response, artefact control for yeast TOR pathway GFP screen, s288c strain | AID 2757, 2010 | S. cerevisiae s288c, 520 nm autofluorescence, flow cytometry, 3 h; active compounds read high; zero means same as solvent-only cells | shares compounds with LAP4-GFP MLPCN | fluorescence change (kMESF span) at 33 µM | 610 tested, under 10 active;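 active = fluorescence span over the dose series, or activity score, above about 33, limit read from the data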
Large screens that a line does not name were inactive (follow-up assays come after a bar, where shown); [ ] = remark or other dose.

Cc1ccc(C(C)C)c(OCCn2ccnc2C)c1	none
Clc1cnc(N/N=C/c2cccs2)c(Cl)c1	LAP4-GFP MLPCN 158 | s288c autofluor inactive
CC(C)(C)C(=O)Nc1ccc(-c2cnco2)cc1	none
CCC1CCCCN1C(=O)C(=O)c1cn(CC(=O)N(CC)CC)c2ccccc12 (stereo unspecified)	CIT2 TOR yeast 181 | LAP4-GFP pick2 inactive | MEP2-GFP pick2 inactive | RPL19A-GFP pick2 inactive | CIT2 GFP CP2 inactive | AGP1 GFP CP2 inactive
COc1cccc(C(=O)NCCS(=O)(=O)NCc2ccco2)c1	LAP4-GFP MLPCN 151 | LAP4-GFP pick2 inactive | MEP2-GFP pick2 inactive | RPL19A-GFP pick2 inactive | CIT2 GFP CP2 inactive | AGP1 GFP CP2 inactive
O=C(Nc1cnc2ccccc2c1)N1CCCCC1	none
COc1ccccc1NC(=O)CN1CCN(c2ccccc2F)CC1	none
Cn1c(=O)c2c(nc(CN3CCN(c4ccccc4)CC3)n2CCc2ccccc2)n(C)c1=O	none
COc1cc2[nH]c3c(Cl)ncnc3c2cc1OC	none
O=C1C=C(c2ccc3ncccc3c2)C[C@@H](c2ccc(Cl)cc2)C1	LAP4-GFP MLPCN 151 | LAP4-GFP pick2 inactive | MEP2-GFP pick2 inactive | RPL19A-GFP pick2 inactive | CIT2 GFP CP2 inactive | AGP1 GFP CP2 inactive
COc1ccccc1-c1nc(-c2ccc(C)nc2OC)no1	none
O=C(NC(=S)Nc1ccc2oc(=O)ccc2c1)c1cccc(Cl)c1	none | LAP4-GFP pick2 inactive | MEP2-GFP pick2 inactive | RPL19A-GFP pick2 inactive | CIT2 GFP CP2 inactive | AGP1 GFP CP2 inactive | s288c autofluor inactive
CC(C)Oc1ccc(CNS(=O)(=O)c2csc(C(N)=O)c2)cc1	none
Cc1ccc(SCC(=O)NNC(=O)CCS(=O)(=O)c2ccc(C)cc2)cc1	LAP4-GFP MLPCN 219 | LAP4-GFP pick2 inactive | MEP2-GFP pick2 inactive | RPL19A-GFP pick2 inactive | CIT2 GFP CP2 inactive | AGP1 GFP CP2 inactive
N=C1S/C(=C\c2ccco2)C(=O)N1c1nccs1	LAP4-GFP MLPCN 168 | s288c autofluor inactive
COc1cccc(-c2cnc(C(O)c3ccc(OC)c(F)c3)[nH]2)c1 (stereo unspecified)	none (no result: MEP2-GFP yeast, LAP4-GFP MLPCN, CIT2 TOR yeast, AGP1-GFP MLPCN, RPL19A TOR yeast)
CCOC(=O)CC1Sc2ccccc2NC1=O (stereo unspecified)	none
CC(NC(=O)COC(=O)[C@@H]1CCCN1S(=O)(=O)c1ccccc1F)C12CC3CC(CC(C3)C1)C2 (stereo partly specified)	none
CC(C)Cn1c(N)c(C(=O)COC(=O)c2c(O)c(Cl)cc(Cl)c2Cl)c(=O)n(C)c1=O	MEP2-GFP yeast active, LAP4-GFP MLPCN active, CIT2 TOR yeast active, AGP1-GFP MLPCN 320 | LAP4-GFP pick2 inactive | MEP2-GFP pick2 inactive | RPL19A-GFP pick2 inactive | CIT2 GFP CP2 inactive | AGP1 GFP CP2 inactive
COC(=O)CN1C(=O)[C@H]2[C@@H](c3ccc(C)o3)N3C(=O)CN(CCO)C(=O)[C@@]3(C)[C@H]2C1=O	none
C=C1CCN(Cc2ccccc2)S(=O)(=O)c2ccccc21	LAP4-GFP MLPCN 163 | LAP4-GFP pick2 inactive | MEP2-GFP pick2 inactive | RPL19A-GFP pick2 inactive | CIT2 GFP CP2 inactive | AGP1 GFP CP2 inactive
CCCCNC(=O)c1nn2c(C(F)(F)F)cc(-c3ccc(OC)cc3)nc2c1Br	none
COc1ccc(CCNCC(=O)Nc2c(C)cc(C)cc2C)cc1OC	none
CCN1CCN(Cc2c(O)ccc3c2O/C(=C\C=C\c2ccccc2)C3=O)CC1	LAP4-GFP MLPCN 153, Myeloid diff 2 inconclusive | LAP4-GFP pick2 inactive | MEP2-GFP pick2 inactive | RPL19A-GFP pick2 inactive | CIT2 GFP CP2 inactive | AGP1 GFP CP2 inactive
CN(C)c1nc(OCc2ccccc2)c2ncc(=O)[nH]c2n1	none
CCCc1cc(=O)[nH]c(SCC(=O)Nc2cccc3ccccc23)n1	none (no result: Myeloid diff 2)
O=P(Cc1cc[n+]([O-])cc1)(c1ccccc1)c1ccccc1	none
O=C(CCS(=O)(=O)c1ccc2c(c1)NC(=O)CS2)NCCc1ccccc1	LAP4-GFP MLPCN 159 | LAP4-GFP pick2 inactive | MEP2-GFP pick2 inactive | RPL19A-GFP pick2 inactive | CIT2 GFP CP2 inactive | AGP1 GFP CP2 inactive
CC1=CC(=O)C(C(C)C)=C/C1=N/OS(=O)(=O)c1ccccc1	LAP4-GFP MLPCN 216 (no result: Myeloid diff 2) | s288c autofluor inactive
Cc1ccc(C2CC(c3ccccc3)=NN2c2ccc(S(N)(=O)=O)cc2)cc1 (stereo unspecified)	none (no result: MEP2-GFP yeast, LAP4-GFP MLPCN, CIT2 TOR yeast, AGP1-GFP MLPCN, RPL19A TOR yeast)
CCCNC(=O)c1onc(CSc2ccc(Cl)cc2)c1C(=O)NC(C)C	LAP4-GFP MLPCN 173 | LAP4-GFP pick2 inactive | MEP2-GFP pick2 inactive | RPL19A-GFP pick2 inactive | CIT2 GFP CP2 inactive | AGP1 GFP CP2 inactive
C/C(=N/NC(=O)c1ccc(C(C)(C)C)cc1)c1ccccn1	LAP4-GFP MLPCN 194, Myeloid diff 2 inconclusive | s288c autofluor inactive

Assay outcomes deposited in PubChem BioAssay by NMMLSC.
